# Measured values reported in PubChem BioAssay (NCATS).
# Results filed as inconclusive are left out. Unmarked numbers belong to inactive results. Active and inactive are the calls of the source. The call rests on the fitted dose curve; in most records, active means well fitted cell-killing curve with a large enough effect; inconclusive means small, poorly fitted or top-dose-only effect; inactive means flat fitted curve, though single readings scatter.
# Test: Quantitative highthroughput screen to assess conditional lethalithy of NOMO1 cells grown in RPMI1640 with dialyzed fetal bovine serum (RPMI+ds) (AID 1963877); further: nearly all actives have a fitted effect of over 30% in size
# Details: NOMO1 in RPMI+dialyzed FBS viability, ATP luminescence, 48 h; series mostly up to 45.8 µM; viability: at the top concentration
# Source text: Assay Provider: Jason Cantor Ph.D.
# Department of Biochemistry
# University of Wisconsin-Madison, Madison, WI, USA
# Chemical screening studies have identified drug sensitivities across hundreds of cancer cell lines but most putative therapeutics fail to translate. Discovery and development of drug candidates in models that more accurately reflect nutrient levels in human blood is a major challenge. Here we performed high-throughput screens in conventional versus Human Plasma-Like Medium (HPLM) to identify compounds that were "missed" when screening using the artificial culture condition. Sets of conditional anticancer compounds spanned phases of clinical development and included non-oncology drugs were assessed. […] We also traced conditional phenotypes for several chemotherapeutics to availability of HPLM-specific metabolites and confirmed others for compounds whose reported targets are encoded by nonessential genes. Our findings establish generalizable strategies for exploiting conditional lethality in HPLM to reveal therapeutic candidates and mechanisms of action in cancer cells.
# Described herein are the results of each viability screens against three cell lines: NOMO1 (an acute myeloid leukemia cell line); P12-Ichikawa (a T-cell acute lymphoblastic leukemia); and SEM (a B-cell ALL). Each assay was screened using 3 different cell culture media: homemade human plasma-Like medium with 10% dialyzed fetal bovine serum (HPLM+ds); RPMI1640 with 10% untreated FBS and 5mM glucose (RPMI+s); and RPMI1640 with 10% dialyzed fetal bovine serum and 5 mM glucose (RPMI+ds).
# PROTOCOL TABLE (as described by Inglese J, Shamu CE and Guy RK. 2007)
# SEQUENCE No. (e.g., 1, 2, 3, etc.); […] (e.g., Cells, Incubation, Reagent, etc.); VALUE and DESCRIPTION.
# 1; Cells; 5 uL; white, solid bottom 1536-well Greiner assay plate.
# 2; Compounds; 23 nL; Kalypsis pin tool (Wako USA) equipped with a 1536-well pin head to transfer to the assay plates.
# 3; Incubation; 48 hours; 37C incubation.
# 4; Reagent; 3 uL; CellTiter Glo (Promega).
# 5; Incubation; 5 min, room temperature
# 6; Detection; Luminescence, Viewlux PerkinElmer.
# NOTES (numbers refer to Sequence numbers above)
# 1. Briefly, 5 ul of cell reagent was dispensed using a Multidrop Combi Dispenser. The NOMO1 and SEM cells were plated at 500 cells/well and the P12-Ichikawa line at 1000 cells/well.
# 2. After seeding the cells, 23 nL of MIPE 4.1 library compounds (in DMSO) were added to each plate using a Kalypsys 1536 Pintool dispenser. Bortezomib at final concentration of […] and DMSO were added to each plate as positive and negative controls respectively. For each screen, MIPE 4.1 compounds were added over an eleven-point concentration range […] in 3-fold dilutions.
# 3. Each plate was covered with a stainless steel gasketed lid to prevent evaporation and incubated for 48 hour at 37C, 95% relative humidity, and 5% CO2.
# 4-5. Three microliter CellTilter-GloTM luminescent substrate mix (Promega) reagent was added to the assay plate and incubated at room temperature for 5 min.
# 6. The luminescence signal was measured using a ViewLux (PerkinElmer) multiplate reader with a 2 second exposure time per plate. Data for each compound were normalized as percent viability such that measurements for DMSO and the empty well controls in each plate were defined as 100% and 0%, respectively.
# Potency means the concentration at half of the fitted maximal effect.
Compound,viability,Potency
CN1[C@H]2CC[C@H]1CC(OC(=O)c1c[nH]c3ccccc13)C2 (stereo not given in full),91.4%,–
O=C(N[C@H](CO)[C@H](O)c1ccc([N+](=O)[O-])cc1)C(Cl)Cl,86.4%,–
CCOC(=O)C1=C(N)Oc2ccc(Br)cc2C1C(C#N)C(=O)OCC (stereo not given),94.5%,–
Cc1ccc(C(=O)c2cc(O)c(O)c([N+](=O)[O-])c2)cc1,101%,–
N=C(N=C(N)N)N1CCOCC1,103%,–
COC(=O)C1=C(C)NC(C)=C(C(=O)OC(C)C)C1c1cccc2nonc12 (stereo not given),121%,–
Cn1c(Nc2ccc(C(F)(F)F)cc2)nc2cc(Oc3ccnc(-c4ncc(C(F)(F)F)[nH]4)c3)ccc21,–,23500 nM (active)
CCOC(=O)C1=C(C)NC(=S)NC1c1cccc(O)c1 (stereo not given),–,264 nM (active)
CN1CCN(Cc2ccc(NC(=O)Nc3ccc(Oc4cc(NC(=O)C5CC5)ncn4)cc3)cc2C(F)(F)F)CC1,–,418 nM (active)
CCCN[C@H]1CCc2nc(N)sc2C1,89%,–
Cc1nnc(C(=O)NC(C)(C)c2nc(C(=O)NCc3ccc(F)cc3)c(O)c(=O)n2C)o1,105%,–
Nc1nc(-c2nn(Cc3ccccc3F)c3ncccc23)nc(N)c1N1CCOCC1,97.6%,–
O=C(NCCCNc1nc(Nc2cccc(NC(=O)N3CCCC3)c2)ncc1I)c1cccs1,99.4%,–
NS(=O)(=O)c1cc(Cl)c(Cl)c(S(N)(=O)=O)c1,95.6%,–
CN(C)c1nc(Cc2ccc(NC(=O)c3ccc(C(F)(F)F)cc3)cc2)nc(N(C)C)c1CC(=O)O,100%,–
CCCS(=O)(=O)Nc1ccc(F)c(C(=O)c2c[nH]c3ncc(-c4ccc(Cl)cc4)cc23)c1F,97.3%,–
CO[C@H]1C(=O)[C@]2(C)[C@@H](OC)C[C@H]3OC[C@@]3(OC(C)=O)[C@H]2[C@H](OC(=O)c2ccccc2)[C@]2(O)C[C@H](OC(=O)[C@H](O)[C@@H](NC(=O)OC(C)(C)C)c3ccccc3)C(C)=C1C2(C)C,–,13.2 nM (active)
O=c1[nH]c(=O)n([C@H]2C[C@@H](O)[C@@H](CO)O2)cc1F,–,14.8 nM (active)
O=C(C=Cc1cccnc1)NCCCCC1CCN(C(=O)c2ccccc2)CC1,–,3.3 nM (active)
O=C1CCC[C@@H]2[C@H]3CCC[N+]4([O-])CCC[C@@H](CN12)[C@@H]34 (stereo not given in full),–,7430 nM (active)

Compound,viability,Potency
Cc1cc(Nc2ncnc3ccc(-c4ccc(CNCCS(C)(=O)=O)o4)cc23)ccc1Oc1ccn2ncnc2c1,–,1180 nM (active)
CCOc1ccc(Cc2cc([C@@H]3O[C@H](CO)[C@@H](O)[C@H](O)[C@@H]3O)ccc2Cl)cc1,97.2%,–
CS(=O)c1ccc(-c2nc(-c3ccc(F)cc3)c(-c3ccncc3)[nH]2)cc1 (stereo not given),–,6790 nM (active)
CCN1CCN(C(=O)N[C@H](C(=O)N[C@@H]2C(=O)N3C(C(=O)O)=C(CSc4nnnn4C)CS[C@@H]23)c2ccc(O)cc2)C(=O)C1=O,115% [at 15.3 µM],–
O=C(NC1CCOCC1)c1ccc(-c2cc(-c3cn[nH]c3-c3ccccn3)ccn2)cc1,107%,–
S=P(N1CC1)(N1CC1)N1CC1,101%,–
NCCS(=O)(=O)O,104%,–
CC(C)[C@H](CO)Nc1nc(Nc2cccc(Cl)c2)c2ncn(C(C)C)c2n1,–,2350 nM (active)
CC1(C)C(=O)N(CCN2CCC(C(=O)c3ccc(F)cc3)CC2)c2ccccc21,–,18700 nM (active)
CC1=C[C@@H]2[C@@H]([C@@H](O)C[C@@]3(C)[C@H]2C[C@@H](C)[C@]3(O)C(=O)CO)[C@@]2(C)Cc3cnn(-c4ccccc4)c3C=C12,87.8%,–
O=C(c1ccc(OCCN2CCCCC2)cc1)c1c(-c2ccc(O)cc2)sc2cc(O)ccc12,79.3%,–
CN1CC(=O)N2C(Cc3c([nH]c4ccccc34)[C@H]2c2ccc3c(c2)OCO3)C1=O (stereo not given in full),90.8%,–
c1cc(OCCN2CCCCC2)cc(-c2n[nH]c3ccc(-c4ncn[nH]4)cc23)c1,94.9%,–
COc1cc2nc(N3CCCN(C)CC3)nc(NC3CCN(Cc4ccccc4)CC3)c2cc1OC,–,5260 nM (active)
CN1C(C(=O)Nc2ccccn2)=C(O)c2sc(Cl)cc2S1(=O)=O,102%,–
C[C@@H]1C[C@H]2[C@@H]3CCC4=CC(=O)C=C[C@]4(C)[C@@]3(Cl)[C@@H](O)C[C@]2(C)[C@@]1(OC(=O)c1ccco1)C(=O)CCl,–,6620 nM (active)
C[C@H]1C[C@H]2[C@@H]3CCC4=CC(=O)C=C[C@]4(C)[C@@H]3C(=O)C[C@]2(C)[C@@]1(O)C(=O)CO,106%,–
O=C(NC1CCNCC1)c1[nH]ncc1NC(=O)c1c(Cl)cccc1Cl,–,1180 nM (active)
COc1cc(OC)c(NC(=O)Nc2cc(C)on2)cc1Cl,96.1%,–
C[C@H]1C[C@@H]2[C@@H]([C@@H](O)C[C@@]3(C)[C@H]2CC[C@]3(O)C(=O)CO)[C@@]2(C)C=CC(=O)C=C12,96.6%,–
